Records with an inconclusive call do not appear. Activity calls are given as the source filed them. Calls follow the shape of the dose curve; as a rule, active = well fitted cell-killing curve with a large enough effect; inconclusive = small, poorly fitted or top-dose-only effect; inactive = flat fitted curve, though single readings scatter.
Assay: qHTS of pediatric cancer cell lines to identify multiple opportunities for drug repurposing: Confirmatory screen for A673 cells (AID 1347110);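 also: cells exposed to compound for 48 h before the viability read; nearly all actives have a fitted effect of over 65% in size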
Conditions: A673 Ewing sarcoma cell viability
Description: Drug repurposing or repositioning has been offered as a strategy for drug development in oncology programs. This approach has special potential for childhood cancers and other rare or orphan diseases, where the expected return on new drug development has been a disincentive to pharmaceuticals.
In this project we exploit the poly-pharmacology of drugs to discover new indications via phenotypic screening of a panel of 19 well-characterized cell lines derived from solid tumors seen in children and adolescents. The goal is to identify approved drugs with previously unrecognized anticancer properties that has the potential to reveal new mechanisms and biological processes involved in carcinogenesis or drug resistance. We employed a titration-based paradigm (quantitative high-throughput screening or qHTS), where all compounds were tested at multiple concentrations for their effect on cell viability. Concentration-response curves (CRCs) were derived directly from the primary screen, and both potency and efficacy values were used to identify compounds with robust bioactivity profiles. We screened the NIH Chemical Genomics Center (NCGC) Pharmaceutical Collection (NPC) and Mechanism Interrogation Plate (MIPE) small molecule collections of approved and investigational compounds against these cell lines; and measured metabolically active cells after 48 hours of compound treatment as a proxy for cell viability.
Assay Submitter: Nathalia J. Martinez, National Center for Advancing Translational Sciences, National Institutes of Health, Rockville, MD, USA; email: natalia.martinez@nih.gov.
[1] Shen, M et al. Quantitative high-throughput phenotypic screening of pediatric cancer cell lines identifies multiple opportunities for drug repurposing. Oncotarget 2017 Dec 19;9(4):4758-4772. PMID 29435139.
The cells were obtained from University of North Carolina (UNC), Pediatric Preclinical Testing Program (PPT), and Coriell Institute (CI).
qHTS cell viability assay:
Cells were assayed in growth media at a density of 500-1,000 cells/well. Five microliters of cells were dispensed into 1,536-well, white, solid-bottom, TC-treated plates (Greiner Bio One) using a multidrop dispenser and incubated at 37 degrees C, 5% CO2, under a humidified atmosphere for 5 hours. Twenty-three nanoliters of compounds and controls (neutral control DMSO or positive control bortezomib at final concentration of 2.3 uM) were subsequently transferred by Kalypsys pintool. For primary screens, the MIPE collection was tested at 11-point dilutions (final concentrations range from 0.78 nM to 46 µM) and the NPC collection at 8-point dilutions (final concentrations range from 0.59 nM to 46 µM). Compounds tested in follow-up screens were assayed at 11-point dilutions. Cells were incubated for 48 hours, followed by addition of 3 uL of CellTiter-Glo (Promega). After a 15min incubation at room temperature, samples were analyzed for luminescence intensity using a ViewLux High-throughput CCD imager equipped with clear filters.
Potency is read from the fitted curve at half-maximal effect.

**Q.** Which Potency does the source give for N=C1N=C(N)c2cc3ccccc3cc21 here?
**A.** 38000 nM (active)

**Q.** With [O-][n+]1ccccc1SSc1cccc[n+]1[O-] as the molecule, how does the Potency read?
**A.** 1620 nM (active)

**Q.** Which Potency does the source give for COc1cccc2c1C(=O)c1c(O)c3c(c(O)c1C2=O)C[C@@](O)(C(=O)CO)C[C@@H]3O[C@H]1C[C@H](N)[C@H](O[C@@H]2CCCCO2)[C@H](C)O1 here?
**A.** 3290 nM (active)

**Q.** Which Potency does the source give for COC(=O)Nc1nc2ccc(C(=O)C3CC3)cc2[nH]1 here?
**A.** 1310 nM (active)

**Q.** For CCCSc1ccc2nc(NC(=O)OC)[nH]c2c1, which Potency is on record?
**A.** 2000 nM (active)

**Q.** Which Potency does the source give for COC(=O)c1nc(Cl)c(Cl)nc1N here?
**A.** 293 nM (active)

**Q.** With Oc1c(Br)cc(Br)c2cccnc12 as the molecule, how does the Potency read?
**A.** 11700 nM (active)

**Q.** Which Potency does the source give for Nc1ccc([N+](=O)[O-])cc1O here?
**A.** 2140 nM (active)

**Q.** Which Potency does the source give for CN(C)c1ccc(C(=C2C=CC(=[N+](C)C)C=C2)c2ccccc2)cc1 here?
**A.** 293 nM (active)

**Q.** Which Potency does the source give for CCOC(=O)c1ccccc1O here?
**A.** 3290 nM (active)

From PubChem BioAssay (NCATS)
